Source: PubChem BioAssay (several laboratories)
Compounds with a hit are over-represented: about 28% of the library has one in this group of screens.
D1 mod = allosterically modulates the human D1 dopamine receptor | HEK293 D1, CRE-luciferase, dopamine EC30 potentiation; actives deviate in either direction | B-score at 10 µM | 5.9% of 58,000 active;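 active = luminescence count or its row- and column-corrected plate score outside the 99.7% band of the plate's sample wells, on either side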
CYP2C19 act = increases human CYP2C19 enzyme activity; P33261; recombinant CYP2C19, luciferin-H EGE luminescence; hits give high values; 0 = fully inhibited enzyme, 1 = untreated enzyme; activation factor at 5 µM; 96,000 tested, under 10 active; AID 1025;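 active = activation factor of at least 2 at 5 µM in the primary screen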;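 also: 0 = wells with 2.5 mM tranylcypromine and 1 = vehicle-only wells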
CYP2C9 inhib = inhibitors of human CYP2C9; P11712; 20% of 96,000 active; CYP2C9 Supersomes, luciferin-H conversion, luminescence; inhibition, % at 5 µM;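 active = blocking of liver enzyme CYP2C9 beyond about 50% at 5 µM, limit read from the data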
Target sequence (P11712 whole entry, looked up): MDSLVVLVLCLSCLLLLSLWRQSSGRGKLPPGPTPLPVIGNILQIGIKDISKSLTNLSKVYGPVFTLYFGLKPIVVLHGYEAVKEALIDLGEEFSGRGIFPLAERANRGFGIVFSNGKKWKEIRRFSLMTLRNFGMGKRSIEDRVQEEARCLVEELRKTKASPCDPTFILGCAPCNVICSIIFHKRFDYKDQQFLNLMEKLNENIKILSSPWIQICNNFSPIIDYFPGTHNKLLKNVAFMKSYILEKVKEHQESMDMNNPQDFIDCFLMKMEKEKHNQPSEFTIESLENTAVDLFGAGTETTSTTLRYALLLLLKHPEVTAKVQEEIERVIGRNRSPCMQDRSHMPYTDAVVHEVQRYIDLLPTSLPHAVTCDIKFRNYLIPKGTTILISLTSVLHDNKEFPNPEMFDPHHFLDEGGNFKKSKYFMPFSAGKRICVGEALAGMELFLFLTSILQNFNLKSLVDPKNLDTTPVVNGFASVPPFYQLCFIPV
DAT uptake mod = modulates human dopamine transporter uptake under cocaine. Q01959. LLC-PK1 hDAT cells, [14C]-dopamine uptake with cocaine IC80; actives deviate in either direction. B-score at 10 µM. 1.3% of 110,000 active. AID 449768;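 active = Z score or B-score, a plate-position-corrected score, falls beyond the plate's 99.7% confidence bounds, in either direction; inactive = both scores lie inside the 99.7% bounds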;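 also: scored against the spread of the other compound wells on the same plate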
CYP2C19 inh = blocks human cytochrome P450 2C19. inhibition, % at 5 µM. CYP2C19 Supersomes, luciferin-H EGE luminescence, 30 min. 21% of 96,000 active. AID 778;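 active = CYP2C19 inhibition above a set limit at 5 µM in the primary screen, cut at about 50% in these data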;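 also: plate controls were negative control wells for no effect and 2.5 mM tranylcypromine positive control for full effect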
CYP2C9 act = activators of human CYP2C9 | P11712 | recombinant CYP2C9, luciferin-H conversion, luminescence; hits give high values; factor 1 = untreated enzyme, 0 = blocked | activation factor at 5 µM | 1.4% of 96,000 active | AID 1024;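 active = activation factor of 2 or more for CYP2C9 at a 5 µM dose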;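 also: 0 = sulfaphenazole-blocked wells and 1 = vehicle-only wells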
* hit, by the source's call; x = no result given.

SMILES	D1 mod	CYP2C19 act	CYP2C9 inhib	DAT uptake mod	CYP2C19 inh	CYP2C9 act
O=C(c1cn(-c2ccccc2)nc1-c1ccncc1)N1CCCCC1	0.02	0.5	48	0.29	52*	0.5
O=C(CCCNS(=O)(=O)c1cccc2nsnc12)NCCc1ccccc1	-4*	0.5	0	0.3	50	1
O=C(CCCSc1nnc(SCCCC(=O)c2ccc(F)cc2)s1)c1ccc(F)cc1	x	0.4	76*	0.32	56*	0.2
COc1ccc(-c2ccnc(SCC(=O)Nc3ccccn3)n2)cc1	x	x	x	0.46	x	x
COc1ccc(C(=O)c2c(C)oc3ccc(O)c(CN4CCOCC4)c23)cc1	-0.33	0.5	34	1.2	50	0.7
Cc1cc(=O)[nH]c(SCC(=O)Nc2ccc(C(=O)O)cc2)n1	x	0.9	16	-1	14	0.8
CSCCOC(=O)C1=C(C)Nc2ccc(C)cc2S1	x	0.5	61*	-0.65	50	0.4
CCOC(=O)C1=C(C)NC(=O)NC1c1ccsc1 (stereo not given)	x	0.8	12	-0.37	25	0.9
CCc1nnc(NC(=O)C2CCCN2C(=O)NC2CCCCC2)s1 (stereo not given)	1.7	1	6	-1.1	-2	0.9
COC(=O)c1nn(-c2ccccc2)c(Cl)c1/C=N/OCc1ccc(C)cc1	x	0.7	46	1.6*	28	0.5
COc1nc(N(C)C)nc(N(OC)S(=O)(=O)c2ccccc2Cl)n1	1.1	0.1	72*	1.5	90*	0.3
COc1ccc(C)cc1N(CC(N)=O)S(=O)(=O)c1ccc(C)cc1	-0.078	0.1	54*	0.13	90*	0.5
S=C1NC(c2ccccc2)=NCN1c1ccccc1	x	0.1	65*	0.61	95*	0.4
Cn1c(Cn2c(=O)sc3ccccc32)nnc1SCC(=O)NCc1ccccc1Cl	-0.023	x	x	x	x	x
COC(=O)c1cn(NC(=O)c2cccnc2)c(=O)c2ccccc12	1.2	1.1	7	-0.49	-8	0.9
COc1ccc(-c2[nH]ncc2Oc2ccccc2OC)c(O)c1	-0.39	0.1	75*	0.94	94*	0.3
O=C(CCn1cccc1)NCc1ccc2c(c1)OCO2	0.59	0.7	0	-1	26	1
CC(=O)NCCc1ccc(S(=O)(=O)Nc2cccnc2)cc1	0.67	0.8	5	0.69	19	1
Cc1occc1C(=O)NCCCCNC(=O)c1ccoc1C	-0.3	1	3	0.56	1	1
CC(CCc1ccccc1)NC(=O)CSc1nc(N)cc(N)n1 (stereo not given)	-0.13	0.4	22	0.003	56*	0.8
CCc1nnc(NC(=O)C(C)Sc2ccccc2)s1 (stereo not given)	1.6	0.2	74*	-0.82	83*	0.3
O=C(CS(=O)(=O)Cc1ccccc1)Nc1ncccn1	-2.2	0.9	5	-0.032	13	1
CN(C)C(=O)c1cc(F)ccc1Sc1cc(Cl)ccc1Cl	x	0	50	0.42	98*	0.5
Cn1ccnc1SCC(=O)c1cc2ccccc2o1	-0.56	0.4	2	-0.018	59*	1
O=C(Nc1ccc(F)cc1)C1CCCN(S(=O)(=O)c2cccc3cccnc23)C1 (stereo not given)	1.2	0.3	-74	-0.29	68*	1.7
SMILES	D1 mod	CYP2C19 act	CYP2C9 inhib	DAT uptake mod	CYP2C19 inh	CYP2C9 act
Cc1nnc(Sc2nc(Sc3nnc(C)s3)nc(N3CCN(C)CC3)n2)s1	-0.52	x	x	x	x	x
CCCc1[nH]nc2c1C(CCc1ccccc1)C(C#N)=C(N)O2 (stereo not given)	-1	0.2	69*	1.3	77*	0.3
CCOC(=O)CNc1nc(-c2ccncc2)nc2ccccc12	1.3	0.5	58*	-0.23	48	0.4
O=C1CC(C(=O)Nc2ccccc2C(=O)O)C(c2ccccc2)O1 (stereo not given)	0.13	1	94*	0.37	3	0.1
O=C(/C=C/Nc1cccc([N+](=O)[O-])c1)c1cccs1	x	0.7	71*	0.68	30	0.3
C=CCn1c(Cc2cccs2)nnc1SCC(=O)Nc1ccc(OC)cc1	0.39	0.8	23	-0.68	21	0.8
COc1ccc(-n2nc(N)c3c(=O)oc(N(C)C)nc32)cc1	x	0.6	21	0.38	40	0.8
COC(=O)c1ccccc1NC(=O)CSc1n[nH]c(CC(C)C)n1	-0.076	0.1	-50	0.092	86*	1.5
CCNc1cc(N2CCN(S(=O)(=O)c3ccc4c(c3)CCCC4)CC2)ccc1[N+](=O)[O-]	x	0.5	33	-0.57	54*	0.7
O=C(Cc1ccccc1)NCCSCc1ccco1	-0.23	0.7	-2	0.037	31	1
O=C1CN(C(=O)COC(=O)C2=COCCO2)c2ccccc2N1	-0.19	1.2	-31	0.93	-18	1.3
O=C(c1ccc(COc2c(F)c(F)cc(F)c2F)o1)N1CCN(c2ccccc2)CC1	x	x	x	0.013	x	x
COc1ccc(OC)c(C2CC(=O)Nc3cc(OC)c(OC)c(OC)c32)c1 (stereo not given)	x	0.7	28	-0.079	27	0.7
O=C(NCc1ccco1)c1ccc2c(=O)n(CCC3=CCCCC3)c(=O)[nH]c2c1	-1.8	0.9	43	-0.94	13	0.6
CCOc1ccccc1NC1=C(Cl)C(=O)N(Cc2ccccc2)C1=O	x	0.5	70*	0.16	52*	0.3
COc1ccc(-c2nnc(SCC(=O)NC(C)c3ccccc3)o2)cc1OC (stereo not given)	1.8	0.4	-10	1	62*	1.1
Cc1cc(/C=N\O)c(C)n1-c1ccncc1	-1.3	0.9	-14	x	14	1.1
Cc1ccc(C(=O)/C=C/c2ccccc2)o1	x	0.3	57*	-0.54	69*	0.4
O=C(O)CSc1nc(-c2ccccc2)nc2c1oc1ccccc12	-0.13	0.9	91*	0.49	7	0.1
CC1(C)CC(=O)C(C=NCC2CCCO2)=C(O)C1 (stereo not given)	0.71	0.9	4	0.84	6	1
CN(C)CCNc1oc(COc2cccc(Cl)c2)nc1C#N	-0.32	1.1	-28	-0.62	-12	1.3
COc1ccc2cnn(-c3ccc(C)cc3)c(=O)c2c1OC	x	0.7	65*	0.23	28	0.4
O=C(c1cn(-c2ccccc2)nc1-c1cccs1)N1CCOCC1	x	0.9	38	1.4	15	0.6
Cn1c(SCc2cccnc2)nc2cccnc21	1.9	0.8	15	-0.76	20	0.9
